Data taken from the supplement of paper PMC10849652.
Of roughly 7,900 targets only a part is listed; those with a hit were picked by preference. About 0.6% of all pairs of compound and target were hits. A number with no mark means an inactive call.

Experiments:
Assay in all cases: log2 fold change, soluble protein after heating vs DMSO (PISA); higher = thermal stabilisation; K562 cells, 10 uM, 30 min; active = over 0.2 and 3.5 SD of the protein, either way, in both replicates (recomputed)
[1] = compound: COC1=CC=C(C=C1)CN2C=CC3=C2C=C(C=C3)C(=O)NO
Summary of the method: (§1)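 Quantification of soluble protein used TMTpro 16plex LC-MS/MS, with channel sums equalised. Samples were the supernatant after 21,000xg for 90 min of pooled aliquots from K562 cells (2×10^6 cells/mL) treated with 10 μM compound for 30 min, heated for 3 min over 48°C-58°C, and extracted in PBS with 0.5% NP-40 at 4°C. Values, from duplicates, describe thermal stability against control samples on a log2 fold-change scale.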

filanesib = compound: CON(C)C(=O)N1N=C(c2cc(F)ccc2F)S[C@@]1(CCCN)c1ccccc1 [filanesib]
Summary of the method: as §1

zotarolimus = compound: CO[C@H]1C[C@@H]2CC[C@@H](C)[C@@](O)(O2)C(=O)C(=O)N2CCCC[C@H]2C(=O)O[C@H]([C@H](C)C[C@@H]2CC[C@H](n3cnnn3)[C@H](OC)C2)CC(=O)[C@H](C)/C=C(\C)[C@@H](O)[C@@H](OC)C(=O)[C@H](C)C[C@H](C)/C=C/C=C/C=C/1C [zotarolimus]
Summary of the method: as §1

idasanutlin = compound: COc1cc(C(=O)O)ccc1NC(=O)[C@@H]1N[C@@H](CC(C)(C)C)[C@](C#N)(c2ccc(Cl)cc2F)[C@H]1c1cccc(Cl)c1F [idasanutlin]
Summary of the method: as §1

alisertib = compound: COc1cc(Nc2ncc3c(n2)-c2ccc(Cl)cc2C(c2c(F)cccc2OC)=NC3)ccc1C(=O)O [alisertib]
Summary of the method: as §1

[2] = compound: COc1cc2nc(-c3cc(F)ccc3O)nc(N[C@@H]3CNC[C@H]3C(C)(C)O)c2cc1OC
Summary of the method: as §1

gefitinib = compound: COc1cc2ncnc(Nc3ccc(F)c(Cl)c3)c2cc1OCCCN1CCOCC1 [gefitinib]
Summary of the method: as §1

[3] = compound: COc1cccc2cc(-c3nc([C@H]4CC[C@H](C(=O)O)CC4)n4ncnc(N)c34)[nH]c12
Summary of the method: as §1

lapatinib = compound: CS(=O)(=O)CCNCc1ccc(-c2ccc3ncnc(Nc4ccc(OCc5cccc(F)c5)c(Cl)c4)c3c2)o1 [lapatinib]
Summary of the method: as §1

pictilisib = compound: CS(=O)(=O)N1CCN(Cc2cc3nc(-c4cccc5[nH]ncc45)nc(N4CCOCC4)c3s2)CC1 [pictilisib]
Summary of the method: as §1

Sequence of UniProt O00767 (O00767 whole entry, looked up): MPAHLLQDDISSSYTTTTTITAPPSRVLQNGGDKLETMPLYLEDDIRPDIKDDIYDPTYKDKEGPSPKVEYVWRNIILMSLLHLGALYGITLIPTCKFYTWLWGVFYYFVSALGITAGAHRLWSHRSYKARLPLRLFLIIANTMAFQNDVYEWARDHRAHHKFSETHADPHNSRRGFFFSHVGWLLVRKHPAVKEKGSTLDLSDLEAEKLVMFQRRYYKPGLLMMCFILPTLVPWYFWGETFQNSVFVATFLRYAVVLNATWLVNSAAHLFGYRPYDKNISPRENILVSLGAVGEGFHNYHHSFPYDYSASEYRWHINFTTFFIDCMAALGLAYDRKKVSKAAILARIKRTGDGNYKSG
Sequence of UniProt Q9NTJ5 (Q9NTJ5 whole entry, looked up): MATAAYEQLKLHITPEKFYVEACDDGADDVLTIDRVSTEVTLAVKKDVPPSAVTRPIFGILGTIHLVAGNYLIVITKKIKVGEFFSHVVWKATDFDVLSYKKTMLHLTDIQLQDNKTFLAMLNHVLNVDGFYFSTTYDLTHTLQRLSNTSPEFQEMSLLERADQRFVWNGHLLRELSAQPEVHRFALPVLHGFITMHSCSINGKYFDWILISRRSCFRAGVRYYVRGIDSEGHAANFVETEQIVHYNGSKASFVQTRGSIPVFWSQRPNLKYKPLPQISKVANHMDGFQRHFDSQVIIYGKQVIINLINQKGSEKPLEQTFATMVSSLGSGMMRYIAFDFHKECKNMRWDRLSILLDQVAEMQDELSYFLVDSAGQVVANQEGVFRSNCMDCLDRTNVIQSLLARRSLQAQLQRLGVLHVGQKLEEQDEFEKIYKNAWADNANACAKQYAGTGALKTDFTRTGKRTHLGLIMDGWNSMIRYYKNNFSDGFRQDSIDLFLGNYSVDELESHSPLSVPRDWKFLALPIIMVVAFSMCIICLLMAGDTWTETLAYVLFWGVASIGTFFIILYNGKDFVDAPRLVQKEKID
Sequence of UniProt Q6NT16 (Q6NT16 whole entry, looked up): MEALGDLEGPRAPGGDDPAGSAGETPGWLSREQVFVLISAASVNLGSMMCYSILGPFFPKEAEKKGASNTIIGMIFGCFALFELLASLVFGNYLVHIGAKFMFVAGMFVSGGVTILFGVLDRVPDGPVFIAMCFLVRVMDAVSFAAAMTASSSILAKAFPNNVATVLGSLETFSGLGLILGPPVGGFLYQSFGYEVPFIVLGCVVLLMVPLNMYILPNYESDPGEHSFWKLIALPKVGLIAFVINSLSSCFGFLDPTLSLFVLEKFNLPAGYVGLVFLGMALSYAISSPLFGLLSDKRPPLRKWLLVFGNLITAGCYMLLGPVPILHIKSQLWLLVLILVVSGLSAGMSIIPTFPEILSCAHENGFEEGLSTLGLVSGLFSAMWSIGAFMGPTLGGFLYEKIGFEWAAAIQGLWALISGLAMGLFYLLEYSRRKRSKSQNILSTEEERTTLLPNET
Sequence of UniProt Q53H47 (Q53H47 whole entry, looked up): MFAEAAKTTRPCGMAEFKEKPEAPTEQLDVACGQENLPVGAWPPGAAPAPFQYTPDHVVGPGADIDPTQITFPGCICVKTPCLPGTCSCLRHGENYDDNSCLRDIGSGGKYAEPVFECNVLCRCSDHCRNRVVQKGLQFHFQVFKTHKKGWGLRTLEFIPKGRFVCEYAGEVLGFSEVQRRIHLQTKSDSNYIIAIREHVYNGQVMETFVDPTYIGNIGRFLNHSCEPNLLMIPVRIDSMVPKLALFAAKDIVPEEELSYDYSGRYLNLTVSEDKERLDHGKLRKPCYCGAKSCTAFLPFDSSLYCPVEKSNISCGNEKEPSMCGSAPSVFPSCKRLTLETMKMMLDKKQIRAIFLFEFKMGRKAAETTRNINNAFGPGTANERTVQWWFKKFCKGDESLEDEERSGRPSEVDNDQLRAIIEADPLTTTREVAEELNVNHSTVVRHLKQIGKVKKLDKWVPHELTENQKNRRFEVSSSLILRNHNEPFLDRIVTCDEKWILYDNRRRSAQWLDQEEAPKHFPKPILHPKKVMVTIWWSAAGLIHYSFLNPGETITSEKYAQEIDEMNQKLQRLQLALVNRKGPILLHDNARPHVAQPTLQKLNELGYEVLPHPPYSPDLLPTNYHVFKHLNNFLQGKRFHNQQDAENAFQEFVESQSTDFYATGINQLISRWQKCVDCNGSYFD
Sequence of UniProt Q5VUM1 (Q5VUM1 whole entry, looked up): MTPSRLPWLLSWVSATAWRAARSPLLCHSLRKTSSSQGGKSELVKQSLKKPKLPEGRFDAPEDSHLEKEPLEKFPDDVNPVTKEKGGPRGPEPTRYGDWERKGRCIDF
Sequence of UniProt Q9P2N5 (Q9P2N5 whole entry, looked up): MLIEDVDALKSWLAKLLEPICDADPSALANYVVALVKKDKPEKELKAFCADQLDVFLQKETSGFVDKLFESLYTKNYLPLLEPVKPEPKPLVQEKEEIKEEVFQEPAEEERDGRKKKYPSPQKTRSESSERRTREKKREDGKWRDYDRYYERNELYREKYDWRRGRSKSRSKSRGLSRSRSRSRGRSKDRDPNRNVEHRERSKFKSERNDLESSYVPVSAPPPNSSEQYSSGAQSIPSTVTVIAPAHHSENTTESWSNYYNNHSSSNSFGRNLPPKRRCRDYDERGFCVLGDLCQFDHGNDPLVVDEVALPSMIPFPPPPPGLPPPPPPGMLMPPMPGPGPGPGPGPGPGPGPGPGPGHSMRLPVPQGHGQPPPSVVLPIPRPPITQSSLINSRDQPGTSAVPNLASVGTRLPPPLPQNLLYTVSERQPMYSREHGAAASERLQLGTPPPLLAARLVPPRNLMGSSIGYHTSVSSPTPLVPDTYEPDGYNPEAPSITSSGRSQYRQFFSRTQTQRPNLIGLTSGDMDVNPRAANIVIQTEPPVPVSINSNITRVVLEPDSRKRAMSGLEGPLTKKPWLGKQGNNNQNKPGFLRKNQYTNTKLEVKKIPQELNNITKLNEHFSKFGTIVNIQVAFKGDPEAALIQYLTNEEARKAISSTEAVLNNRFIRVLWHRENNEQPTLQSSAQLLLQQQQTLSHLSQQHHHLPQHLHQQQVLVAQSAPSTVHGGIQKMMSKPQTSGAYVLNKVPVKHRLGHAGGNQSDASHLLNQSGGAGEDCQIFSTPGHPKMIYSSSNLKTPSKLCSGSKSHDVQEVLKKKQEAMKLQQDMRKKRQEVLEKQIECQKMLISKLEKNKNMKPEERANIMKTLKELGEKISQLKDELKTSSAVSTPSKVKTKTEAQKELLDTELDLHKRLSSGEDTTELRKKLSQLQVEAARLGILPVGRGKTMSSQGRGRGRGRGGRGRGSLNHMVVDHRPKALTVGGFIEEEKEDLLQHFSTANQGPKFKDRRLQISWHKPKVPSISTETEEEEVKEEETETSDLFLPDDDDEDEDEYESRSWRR
Sequence of UniProt Q96I25 (Q96I25 whole entry, looked up): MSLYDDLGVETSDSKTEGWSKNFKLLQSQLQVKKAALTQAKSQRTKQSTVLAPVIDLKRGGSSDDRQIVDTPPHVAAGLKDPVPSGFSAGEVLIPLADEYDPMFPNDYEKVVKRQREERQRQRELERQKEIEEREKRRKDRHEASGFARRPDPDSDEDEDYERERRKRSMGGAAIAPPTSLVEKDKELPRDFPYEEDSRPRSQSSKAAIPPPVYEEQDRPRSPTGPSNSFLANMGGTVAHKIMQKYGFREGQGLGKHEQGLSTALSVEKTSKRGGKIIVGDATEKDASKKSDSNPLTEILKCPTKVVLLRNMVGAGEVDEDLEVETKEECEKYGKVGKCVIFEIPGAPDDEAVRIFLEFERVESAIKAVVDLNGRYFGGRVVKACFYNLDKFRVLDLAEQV
Sequence of UniProt Q8IXJ6 (Q8IXJ6 whole entry, looked up): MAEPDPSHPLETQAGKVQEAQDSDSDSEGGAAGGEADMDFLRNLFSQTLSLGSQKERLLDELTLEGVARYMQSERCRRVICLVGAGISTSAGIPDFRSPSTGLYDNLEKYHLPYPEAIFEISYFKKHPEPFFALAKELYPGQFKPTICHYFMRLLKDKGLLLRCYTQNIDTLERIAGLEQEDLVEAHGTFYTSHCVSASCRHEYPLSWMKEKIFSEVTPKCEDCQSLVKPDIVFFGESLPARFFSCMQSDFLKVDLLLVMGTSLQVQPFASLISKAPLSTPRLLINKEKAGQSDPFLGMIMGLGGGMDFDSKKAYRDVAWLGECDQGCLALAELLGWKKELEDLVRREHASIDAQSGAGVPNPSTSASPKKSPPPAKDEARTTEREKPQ
Sequence of UniProt Q14493 (Q14493 whole entry, looked up): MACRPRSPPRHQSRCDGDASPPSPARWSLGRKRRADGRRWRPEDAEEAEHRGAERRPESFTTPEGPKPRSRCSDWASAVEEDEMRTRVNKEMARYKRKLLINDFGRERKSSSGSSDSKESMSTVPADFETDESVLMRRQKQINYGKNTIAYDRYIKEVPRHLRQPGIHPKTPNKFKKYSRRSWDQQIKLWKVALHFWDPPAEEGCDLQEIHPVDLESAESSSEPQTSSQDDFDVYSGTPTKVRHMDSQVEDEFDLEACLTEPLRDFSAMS
Sequence of UniProt O95059 (O95059 whole entry, looked up): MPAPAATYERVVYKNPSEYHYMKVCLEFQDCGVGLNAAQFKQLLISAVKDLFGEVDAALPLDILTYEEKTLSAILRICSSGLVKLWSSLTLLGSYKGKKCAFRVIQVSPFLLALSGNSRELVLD
Sequence of UniProt Q99496 (Q99496 whole entry, looked up): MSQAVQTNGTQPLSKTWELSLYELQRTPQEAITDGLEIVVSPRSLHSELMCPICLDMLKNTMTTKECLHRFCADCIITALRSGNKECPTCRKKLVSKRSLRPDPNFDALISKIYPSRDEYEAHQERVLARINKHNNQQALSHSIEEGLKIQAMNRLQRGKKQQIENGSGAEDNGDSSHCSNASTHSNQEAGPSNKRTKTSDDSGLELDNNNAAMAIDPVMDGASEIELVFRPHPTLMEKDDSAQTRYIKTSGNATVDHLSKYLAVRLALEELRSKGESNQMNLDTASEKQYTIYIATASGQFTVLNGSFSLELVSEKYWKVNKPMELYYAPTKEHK

Row | Target | log2 fold change [1] | log2 fold change (filanesib) | log2 fold change (zotarolimus) | log2 fold change (idasanutlin) | log2 fold change (alisertib) | log2 fold change [2] | log2 fold change (gefitinib) | log2 fold change [3] | log2 fold change (lapatinib) | log2 fold change (pictilisib)
1 | RPS15 (UniProt P62841) | 0.086 | 0.192 | -0.082 | 0.049 | -0.107 | 0.027 | 0.008 | -0.147 | -0.01 | -0.054
2 | RMC1 (UniProt Q96DM3) | -0.002 | -0.058 | -0.015 | -0.047 | -0.059 | -0.006 | 0.045 | 0.044 | -0.029 | -0.105
3 | SDHAF4 (UniProt Q5VUM1) | -0.072 | 0.034 | -0.01 | -0.223 | -0.073 | -0.026 | 0.026 | 0.096 | -0.154 | 
4 | RABGAP1L isoform 3 (UniProt Q5R372) | -0.108 | -0.026 | -0.006 | -0.05 | -0.008 | -0.025 | 0.035 | 0.033 | 0.012 | -0.066
5 | SLBP (UniProt Q14493) | -0.148 | -0.035 | 0.112 | 0.224 | -0.152 | -0.199 | 0.034 | 0.077 | 0.004 | 0.05
6 | SEC23IP (UniProt Q9Y6Y8) | -0.006 | 0 | -0.002 | 0.016 | 0 | -0.065 | 0.009 | -0.096 | 0.035 | -0.006
7 | SIRT2 (UniProt Q8IXJ6) | 0.083 | -0.02 | -0.029 | 0.016 | 0.036 | -0.012 | 0.069 | 0.017 | 0.065 | 0.168
8 | SENP6 (UniProt Q9GZR1) | 0.029 | 0.115 | -0.077 | 0.088 | -0.016 | 0.016 | 0.028 | 0.039 | 0.066 | 0.076
9 | RPS5 (UniProt P46782) | 0.004 | 0.089 | 0.011 | 0.094 | -0.11 | -0.056 | -0.052 | -0.126 | 0.081 | -0.099
10 | SACM1L (UniProt Q9NTJ5) | 0.044 | -0.081 | 0.029 | -0.027 | -0.05 | -0.039 | 0.086 | 0.023 | 0.028 | -0.038
11 | SESN2 (UniProt P58004) | 0.013 | -0.174 | 0.099 | -0.107 | -0.005 | -0.112 | 0.08 | -0.085 | 0.25 | 0.167
12 | RALA (UniProt P11233) | 0.348 (active) | -0.025 | 0.035 | -0.019 | -0.066 | -0.066 | 0.004 | 0.053 | 0.025 | -0.099
13 | RABGAP1L isoform 5 (UniProt Q5R372) | 0.117 | 0.108 | -0.008 | 0.05 | -0.071 | 0.065 | -0.097 | 0.007 | -0.027 | 
14 | SCD (UniProt O00767) | -0.458 (active) | -0.074 | -0.024 | -0.001 | 0.014 | -0.054 | 0.019 | 0.048 | -0.017 | -0.053
15 | SHROOM2 (UniProt Q13796) | 0.417 | 0.066 | 0.02 | -0.045 | -0.027 | 0.237 | 0.056 | 0.009 | -0.188 | 0.226
16 | SLC18B1 (UniProt Q6NT16) | 0.072 | -0.094 | -0.068 | 0.083 | 0.022 | 0.058 | 0.01 | 0.087 | -0.061 | 0.067
17 | RPP14 (UniProt O95059) | -0.006 | 0.046 | 0.004 | -0.038 | -0.051 | -0.053 | -0.022 | 0.047 | 0.042 | -0.19
18 | RBM17 (UniProt Q96I25) | 0.026 | 0.038 | 0.064 | 0.121 | -0.055 | -0.031 | 0.003 | 0.019 | 0 | -0.276
19 | SETMAR (UniProt Q53H47) | -0.135 | -0.065 | 0.048 | -0.037 | 0.014 | -0.002 | -0.044 | 0.004 | 0.018 | -0.009
20 | RPS2 (UniProt P15880) | -0.049 | 0.214 | -0.013 | 0.114 | -0.1 | -0.027 | -0.05 | -0.184 | 0.094 | -0.143
21 | SH3GL1 (UniProt Q99961) | 0.046 | -0.047 | 0.062 | 0 | 0.012 | 0 | -0.029 | -0.048 | -0.008 | -0.005
22 | SCAMP2 (UniProt H3BUB6) | -0.27 | 0.126 | -0.217 | 0.134 | -0.019 | 0.319 | 0.003 | 0.188 | -0.329 | 
23 | RRAGC (UniProt Q9HB90) | -0.028 | -0.095 | -0.009 | -0.065 | -0.003 | 0.011 | -0.01 | 0.057 | -0.01 | 0.066
24 | RPS14 (UniProt P62263) | 0.034 | 0.046 | 0.028 | 0.062 | -0.209 | -0.047 | -0.048 | -0.154 | 0.132 | -0.321
25 | RNF2 (UniProt Q99496) | -0.104 | 0.023 | 0 | -0.01 | -0.105 | -0.04 | 0.106 | 0.039 | 0.011 | 0.099
26 | RIPK1 (UniProt Q13546) | 0 | 0.049 | 0.098 | 0.022 | -0.052 | 0.032 | 0.043 | -0.214 | 0.055 | 0.027
27 | RPS27A (UniProt P62979) | -0.084 | 0.215 | 0.009 | 0.129 | -0.041 | -0.066 | -0.076 | -0.185 | -0.006 | -0.13
28 | RBM27 (UniProt Q9P2N5) | -0.025 | 0.094 | 0.027 | 0.075 | 0.02 | -0.058 | 0.057 | 0.018 | 0.051 | -0.08
29 | SH3GLB2 (UniProt Q9NR46) | 0.016 | 0.085 | 0.052 | 0.061 | -0.011 | -0.034 | -0.004 | -0.018 | -0.04 | 0.025
30 | SEH1L isoform 1 (UniProt Q96EE3) | -0.004 | 0.012 | -0.03 | -0.014 | -0.024 | 0.025 | 0.015 | 0.038 | -0.045 | 0.017
